From PubChem BioAssay (EPA / NIEHS) come the findings set out here.

Experiment [1] deals with Estrogen receptor (Homo sapiens) (UniProt P03372). Put plainly: OT_ER_ERaERa_1440: Odyssey Thera (OT) 24-hour HEK293T Protein-Complementation Assay for Estrogen Receptor-alpha/-alpha Homodimer (AID 2283349).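 Further: hits raise fluorescence above DMSO for agonists and antagonists alike.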 In outline: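 Readout is the rise in mean fluorescence from reporter fragment complementation when ERα LBD (aa 310-547) units dimerize in HEK293T cells. Measured 24 h after dosing and analysed as increase over DMSO control.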
Estrogen receptor (Homo sapiens), sequence (P03372 whole entry, looked up, the tested form may be a part): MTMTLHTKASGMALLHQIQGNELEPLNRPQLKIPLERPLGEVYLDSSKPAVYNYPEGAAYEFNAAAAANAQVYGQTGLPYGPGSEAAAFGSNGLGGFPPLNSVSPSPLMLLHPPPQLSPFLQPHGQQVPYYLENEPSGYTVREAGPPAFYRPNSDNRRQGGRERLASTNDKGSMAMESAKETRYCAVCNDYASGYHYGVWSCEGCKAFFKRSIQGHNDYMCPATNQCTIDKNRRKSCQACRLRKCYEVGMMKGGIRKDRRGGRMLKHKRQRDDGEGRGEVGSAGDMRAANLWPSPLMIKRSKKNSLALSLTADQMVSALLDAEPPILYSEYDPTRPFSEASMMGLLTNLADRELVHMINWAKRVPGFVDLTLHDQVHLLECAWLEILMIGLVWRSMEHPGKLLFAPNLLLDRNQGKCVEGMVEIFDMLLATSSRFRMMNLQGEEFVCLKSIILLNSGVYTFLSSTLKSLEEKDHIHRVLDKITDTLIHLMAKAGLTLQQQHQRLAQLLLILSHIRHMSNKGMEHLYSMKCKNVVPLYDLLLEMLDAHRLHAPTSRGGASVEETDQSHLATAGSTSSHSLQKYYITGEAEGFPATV

The target is the same in experiment [2]. The experiment in a line: OT_ER_ERaERa_0480: Odyssey Thera (OT) 8-hour HEK293T Protein-Complementation Assay for Estrogen Receptor-alpha/-alpha Homodimer (AID 2283351).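 Further: rise in fluorescence from reassembled reporter fragments on ERα LBD homodimer in nucleus or whole cell.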 The method, boiled down: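 HEK293T, stable ERα LBD (aa 310-547) PCA homodimer; 8 h compound exposure; fluorescence intensity, laser scanning cytometer; positive fitting direction, DMSO baseline.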

Experiment [3] concerns the target Estrogen receptor (Homo sapiens) + Estrogen receptor beta (Homo sapiens) (UniProt P03372+Q92731). Put plainly: OT_ER_ERaERb_0480: Odyssey Thera (OT) 8-hour HEK293T Protein-Complementation Assay for Estrogen Receptor-alpha/-beta Heterodimer (AID 2283352). In outline:
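HEK293T protein-fragment complementation assay of ER-alpha/ER-beta LBD heterodimerisation, read 8 h after dosing. Mean nuclear/cytoplasmic fluorescence intensity measured by laser scanning cytometry; gain of signal fitted relative to DMSO.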

Experiment [4] addresses Estrogen receptor beta (Homo sapiens) (UniProt Q92731). The experiment in a line: OT_ER_ERbERb_0480: Odyssey Thera (OT) 8-hour HEK293T Protein-Complementation Assay for Estrogen Receptor-beta/-beta Homodimer (AID 2283357).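 Further: active means signal gain over DMSO baseline.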 The method, boiled down: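 Readout: increase in mean fluorescence intensity (nucleus for agonists; nucleus plus cytoplasm for antagonists) relative to DMSO, from a reporter-fragment complementation of human ER-beta LBD homodimer in HEK293T cells dosed 8 hours.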

Experiment [5] deals with human Peroxisome Proliferator-activated Receptor alpha (PPARa), PPARA (gene 5465) (UniProt Q07869). The experiment in a line: NVS_NR_hPPARa: NovaScreen (NVS) Nuclear Receptor Binding Assay for human Peroxisome Proliferator-activated Receptor alpha (PPARa) (AID 2283359).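 Further: activity means loss of TR-FRET signal versus DMSO baseline.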 The method, boiled down:
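Cell-free binding assay with extracted human protein, read by TR-FRET 1 h after chemical dosing. Loss of signal relative to DMSO baseline indicates binding. Primary screen used duplicate single concentration (25 uM); actives followed up in concentration series.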

The target of another experiment is PGR (gene 5241) (UniProt P06401). Put plainly: NVS_NR_hPR: NovaScreen (NVS) Nuclear Receptor Binding Assay for human Progestron Receptor (PR) (AID 2283360).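 Further: active means loss of bound radioligand signal versus DMSO baseline.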 In outline:
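Radioligand competition binding on receptor extracted from T47D cells, read by scintillation counting 18 h after dosing. Loss of signal versus DMSO; primary screen in duplicate at 25 uM, actives followed in concentration series.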

The target of experiment [6] is Androgen Receptor/SRC-1 Co-activator, AR (gene 367) (UniProt P10275). The experiment in a line: OT_AR_ARSRC1_0960: Odyssey Thera (OT) 16-hour HEK293T Protein-Complementation Assay for Androgen Receptor/SRC-1 Co-activator (AID 2283353).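 Further: actives raise the signal above DMSO so potency reflects increased AR and SRC-1 complex.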 In outline:
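Split-Venus PCA, AR/SRC-1 fusions, stable HEK293T; 16 h compound exposure; imaged at 488 and 635 nm; N/C ratio (488 nm channel), min 400 cells/image; positive-direction fit, DMSO baseline.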

Experiment [7] concerns the target Retinoic acid receptor alpha (Homo sapiens) (UniProt P10276). The experiment in a line: NVS_NR_hRAR_Antagonist: NovaScreen (NVS) Nuclear Receptor Binding Assay for human Retinoic Acid Alpha Receptor Antagonism (RAR) (AID 2283358). In outline:
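Cell-free TR-FRET binding assay on extracted receptor protein, run in antagonist mode; signal read 2 hours after chemical dosing. Loss of signal was fitted relative to DMSO baseline. Screened at 25 uM in duplicate, actives followed up in concentration series.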

The target is the same in experiment [8]. The experiment in a line: NVS_NR_hRARa_Agonist: NovaScreen (NVS) Nuclear Receptor Binding Assay for human Retinoic Acid Alpha Receptor Agonism (RAR) (AID 2283361). The method, boiled down: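 Cell-free TR-FRET binding read-out with extracted human RARα protein, read 2 h after compound addition. Gain of signal scored against DMSO baseline. Primary screen at a single 25 uM in duplicate; actives then retested in concentration series.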

Experiment [9] has as its target human Thyroid Receptor Alpha (TRa), THRA (gene 7067) (UniProt P10827). Put plainly: NVS_NR_hTRa_Antagonist: NovaScreen (NVS) Nuclear Receptor Binding Assay for human Thyroid Receptor Alpha Antagonism (TRa) (AID 2283362).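 Further: activity is loss of signal relative to DMSO baseline.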 In outline:
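Cell-free AlphaLISA chemiluminescent binding read 1 h after dosing, antagonist mode; signal loss versus DMSO baseline. Primary screen in duplicate at 25 uM, then concentration series for actives.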

Experiment [10] has as its target Androgen Receptor/SRC-1 Co-activator, AR (gene 367) (UniProt P10275). Put plainly: OT_AR_ARSRC1_0480: Odyssey Thera (OT) 8-hour HEK293T Protein-Complementation Assay for Androgen Receptor/SRC-1 Co-activator (AID 2283354).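 Further: hits raise the complementation signal above DMSO so AC50 marks enhancers.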 In outline: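 HEK293T cells stably expressing AR and SRC-1 fused to split Venus YFP fragments via (Gly4Ser)2 linkers were read 8 h after compound dosing. Complementation was imaged at 488 and 635nm, and nuclear/cytoplasmic fluorescence ratio (488nm) was taken over ≥400 cells; gain-of-signal versus DMSO.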

Records with an inconclusive call do not appear. The source made the active and inactive calls. How the source made its calls: active means hit-call score of the fitted dose curve at least 0.9, where 1 is the maximum; inconclusive means response in the unintended direction; inactive means score below 0.9.

The term AC50 denotes the concentration giving half of the maximal activity seen.

Estrogen receptor (Homo sapiens) + Estrogen receptor beta (Homo sapiens), sequence (P03372 whole entry, looked up, the tested form may be a part): as above
Estrogen receptor (Homo sapiens) + Estrogen receptor beta (Homo sapiens), sequence (Q92731 whole entry, looked up, the tested form may be a part): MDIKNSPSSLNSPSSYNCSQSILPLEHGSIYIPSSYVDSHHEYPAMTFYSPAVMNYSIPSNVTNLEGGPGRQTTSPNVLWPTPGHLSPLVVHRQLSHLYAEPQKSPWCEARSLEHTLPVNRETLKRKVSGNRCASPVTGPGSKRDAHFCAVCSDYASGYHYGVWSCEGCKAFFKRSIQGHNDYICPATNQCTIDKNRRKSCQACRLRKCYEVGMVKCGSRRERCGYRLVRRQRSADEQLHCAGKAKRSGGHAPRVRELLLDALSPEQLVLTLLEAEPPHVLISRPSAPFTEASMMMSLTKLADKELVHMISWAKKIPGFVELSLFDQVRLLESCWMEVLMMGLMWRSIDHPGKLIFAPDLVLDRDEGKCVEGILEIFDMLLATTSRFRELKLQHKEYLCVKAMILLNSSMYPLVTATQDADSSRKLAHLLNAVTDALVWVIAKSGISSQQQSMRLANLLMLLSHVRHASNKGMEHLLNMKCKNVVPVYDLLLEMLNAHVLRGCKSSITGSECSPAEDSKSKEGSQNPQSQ
PGR (gene 5241), sequence (P06401 whole entry, looked up): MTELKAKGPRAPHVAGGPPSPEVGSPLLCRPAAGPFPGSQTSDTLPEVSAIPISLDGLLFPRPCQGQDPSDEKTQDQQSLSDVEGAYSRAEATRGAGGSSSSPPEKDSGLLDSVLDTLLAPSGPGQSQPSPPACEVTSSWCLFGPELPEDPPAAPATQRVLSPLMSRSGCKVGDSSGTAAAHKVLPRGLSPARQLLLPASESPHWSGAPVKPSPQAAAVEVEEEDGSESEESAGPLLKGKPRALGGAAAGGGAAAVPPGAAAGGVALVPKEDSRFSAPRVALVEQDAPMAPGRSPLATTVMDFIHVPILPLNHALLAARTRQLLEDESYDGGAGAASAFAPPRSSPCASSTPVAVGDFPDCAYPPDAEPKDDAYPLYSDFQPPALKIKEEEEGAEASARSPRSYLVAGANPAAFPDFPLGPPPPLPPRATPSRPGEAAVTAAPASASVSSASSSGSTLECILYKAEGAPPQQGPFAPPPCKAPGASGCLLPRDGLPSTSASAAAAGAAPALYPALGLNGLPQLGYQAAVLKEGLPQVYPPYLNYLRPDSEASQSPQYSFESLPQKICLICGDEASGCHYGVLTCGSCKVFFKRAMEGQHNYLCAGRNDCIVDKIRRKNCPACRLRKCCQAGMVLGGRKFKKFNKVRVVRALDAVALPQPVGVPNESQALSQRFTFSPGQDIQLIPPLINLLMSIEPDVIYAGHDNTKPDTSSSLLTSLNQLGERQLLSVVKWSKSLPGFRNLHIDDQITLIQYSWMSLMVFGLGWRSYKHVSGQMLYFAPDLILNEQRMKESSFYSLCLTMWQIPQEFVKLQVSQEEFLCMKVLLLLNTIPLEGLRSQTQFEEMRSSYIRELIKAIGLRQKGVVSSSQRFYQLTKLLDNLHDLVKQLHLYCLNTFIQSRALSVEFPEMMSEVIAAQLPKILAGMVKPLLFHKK
Androgen Receptor/SRC-1 Co-activator, AR (gene 367), sequence (P10275 whole entry, looked up, the tested form may be a part): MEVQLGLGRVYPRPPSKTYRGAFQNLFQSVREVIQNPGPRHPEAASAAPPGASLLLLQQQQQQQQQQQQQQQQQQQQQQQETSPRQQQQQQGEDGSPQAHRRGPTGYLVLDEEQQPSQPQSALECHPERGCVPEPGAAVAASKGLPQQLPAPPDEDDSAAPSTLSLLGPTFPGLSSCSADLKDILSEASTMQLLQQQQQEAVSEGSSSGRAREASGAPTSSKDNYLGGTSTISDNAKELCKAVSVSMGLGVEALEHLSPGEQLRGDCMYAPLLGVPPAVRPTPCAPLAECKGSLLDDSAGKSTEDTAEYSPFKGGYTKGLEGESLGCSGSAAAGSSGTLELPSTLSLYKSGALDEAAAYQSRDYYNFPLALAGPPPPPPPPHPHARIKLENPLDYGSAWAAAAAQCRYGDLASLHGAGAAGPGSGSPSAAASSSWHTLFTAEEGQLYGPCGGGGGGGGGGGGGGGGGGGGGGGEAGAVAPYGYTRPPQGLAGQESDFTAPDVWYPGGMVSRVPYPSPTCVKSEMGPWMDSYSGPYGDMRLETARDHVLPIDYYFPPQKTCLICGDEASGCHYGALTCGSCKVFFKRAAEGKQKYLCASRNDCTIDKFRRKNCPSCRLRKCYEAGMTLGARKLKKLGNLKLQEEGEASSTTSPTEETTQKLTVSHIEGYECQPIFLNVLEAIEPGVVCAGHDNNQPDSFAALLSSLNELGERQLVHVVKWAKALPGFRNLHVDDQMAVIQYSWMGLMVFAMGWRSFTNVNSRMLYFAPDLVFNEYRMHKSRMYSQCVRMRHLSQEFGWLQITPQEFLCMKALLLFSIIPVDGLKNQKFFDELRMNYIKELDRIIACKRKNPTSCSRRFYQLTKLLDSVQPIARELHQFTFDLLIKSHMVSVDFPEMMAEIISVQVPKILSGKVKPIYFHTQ
Estrogen receptor beta (Homo sapiens), sequence (Q92731 whole entry, looked up, the tested form may be a part): as the sequence (Q92731 whole entry, looked up, the tested form may be a part) above
Retinoic acid receptor alpha (Homo sapiens), sequence (P10276 whole entry, looked up): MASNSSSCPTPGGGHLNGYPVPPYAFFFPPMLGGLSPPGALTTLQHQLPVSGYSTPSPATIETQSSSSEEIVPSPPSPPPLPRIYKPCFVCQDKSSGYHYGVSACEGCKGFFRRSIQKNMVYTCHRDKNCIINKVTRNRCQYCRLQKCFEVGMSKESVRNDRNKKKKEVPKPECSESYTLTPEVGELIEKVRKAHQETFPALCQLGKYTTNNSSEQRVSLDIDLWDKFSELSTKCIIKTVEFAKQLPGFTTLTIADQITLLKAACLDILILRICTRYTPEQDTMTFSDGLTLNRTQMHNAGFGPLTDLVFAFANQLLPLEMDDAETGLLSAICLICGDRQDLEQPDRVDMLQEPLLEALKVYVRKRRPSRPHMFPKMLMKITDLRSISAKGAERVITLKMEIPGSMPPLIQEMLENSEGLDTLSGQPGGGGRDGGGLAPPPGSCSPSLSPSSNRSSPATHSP
human Peroxisome Proliferator-activated Receptor alpha (PPARa), PPARA (gene 5465), sequence (Q07869 whole entry, looked up): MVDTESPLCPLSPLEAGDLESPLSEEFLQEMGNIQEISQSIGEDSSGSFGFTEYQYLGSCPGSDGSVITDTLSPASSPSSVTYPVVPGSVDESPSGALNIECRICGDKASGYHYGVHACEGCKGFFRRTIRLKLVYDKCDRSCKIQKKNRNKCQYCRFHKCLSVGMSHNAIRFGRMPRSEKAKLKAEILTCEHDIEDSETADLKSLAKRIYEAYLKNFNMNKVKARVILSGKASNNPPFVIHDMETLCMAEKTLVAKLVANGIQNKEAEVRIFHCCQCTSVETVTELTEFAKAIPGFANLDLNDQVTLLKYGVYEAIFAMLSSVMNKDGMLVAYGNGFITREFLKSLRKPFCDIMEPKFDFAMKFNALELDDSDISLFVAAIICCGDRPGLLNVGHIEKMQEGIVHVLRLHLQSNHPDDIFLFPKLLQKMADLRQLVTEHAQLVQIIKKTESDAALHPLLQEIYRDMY
human Thyroid Receptor Alpha (TRa), THRA (gene 7067), sequence (P10827 whole entry, looked up): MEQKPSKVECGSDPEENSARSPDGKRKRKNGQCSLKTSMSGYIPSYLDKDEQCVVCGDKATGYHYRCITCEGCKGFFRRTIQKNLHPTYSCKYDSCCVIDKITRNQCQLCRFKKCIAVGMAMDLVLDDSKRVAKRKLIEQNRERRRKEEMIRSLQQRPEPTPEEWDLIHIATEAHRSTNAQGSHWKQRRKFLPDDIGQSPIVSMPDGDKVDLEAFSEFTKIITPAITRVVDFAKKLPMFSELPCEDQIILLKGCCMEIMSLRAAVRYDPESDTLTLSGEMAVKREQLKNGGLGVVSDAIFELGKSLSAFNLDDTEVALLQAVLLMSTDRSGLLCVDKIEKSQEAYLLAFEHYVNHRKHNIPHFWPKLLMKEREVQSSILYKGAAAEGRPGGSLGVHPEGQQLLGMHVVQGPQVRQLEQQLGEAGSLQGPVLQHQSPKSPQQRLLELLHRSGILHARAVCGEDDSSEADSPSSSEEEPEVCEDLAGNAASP

For `Oc1ccc2c(c1)OC[C@@H](N1CCC(O)(c3ccc(F)cc3)CC1)[C@H]2O`, the outcome (in [1]; in [2]; in [3]; in experiment [4]; in experiment [5]; with PGR (gene 5241)) was inactive.

Consider `COc1cc(S(=O)(=O)O)c(C)cc1N=Nc1c(O)ccc2cc(S(=O)(=O)O)ccc12`, for which the compound was classed as inactive in experiment [1] and in experiment [2]. Moreover, the AC50 with PGR (gene 5241) was 14.2 µM (active).

`COCCOCCOC`: the result in [1], in experiment [3], in [6] and in [4] was inactive.

As for `CC1=C(/C=C/C(C)=C/C=C/C(C)=C/CO)C(C)(C)CCC1`, the result in [1], in experiment [2], in [3], in [4], in [7] and in experiment [5] was inactive. Also, in [8], the result was inactive.

For the compound `Nc1nc(N)c2nc(CNc3ccc(C(=O)N[C@@H](CCC(=O)O)C(=O)O)cc3)cnc2n1`, the call in experiment [1], in experiment [2], in experiment [3] and in experiment [4] was inactive.

Regarding `CC1(C)CC(N=C=O)CC(C)(CN=C=O)C1` (stereo unspecified), the call in [1], in [2] and in [9] was inactive. Moreover, the AC50 with PGR (gene 5241) is 11.7 µM (active).

Regarding `Cc1nc(C)nc(N2C[C@@H](C)N(c3ccnc([C@@H](C)O)n3)[C@@H](C)C2)n1`, the compound was classed as inactive in experiment [2].

Regarding `COCCOC[C@H](CC1(C(=O)NC2CCC(C(=O)O)CC2)CCCC1)C(=O)Oc1ccc2c(c1)CCC2` (stereo partly specified), the compound was called inactive (in experiment [1]; in experiment [2]; in [6]; in experiment [10]; in experiment [4]; with PGR (gene 5241)).

On to `CN1CCCC1=O`, for which the outcome in experiment [1] and in experiment [3] was inactive.

In the case of `CC(=O)OCCOCCOCCOC(C)=O`, the compound was called inactive in experiment [1], in experiment [2], in [3] and in [4].
